# Reference: PubChem BioAssay (NCATS)
# Records with an inconclusive call do not appear. Entries that show only a call come without a potency. A number with no mark means an inactive call. Activity calls are given as the source filed them. The call rests on the fitted dose curve; in most records, active means well fitted curve in the direction sought with a large enough effect; inconclusive means small, poorly fitted or top-dose-only effect, or another doubt; inactive means no such curve, though single readings can be large; an effect the other way counts as inactive or inconclusive.
# What was measured:
# [1] = biological target: Aldehyde dehydrogenase, mitochondrial (Homo sapiens) (UniProt P05091); experiment: qHTS for Inhibitors of the Aldehyde Dehydrogenase Family (ALDH2) Primary screen (AID 2061308); settings: ALDH2 enzyme inhibition qHTS, 1536-well; series mostly up to 56 µM; further: nearly all actives have a fitted effect of over 55% in size
# [2] = biological target: Retinaldehyde dehydrogenase 3 (Homo sapiens) (UniProt P47895); experiment: qHTS for Inhibitors of the Aldehyde Dehydrogenase Family (ALDH1A3) Primary screen (AID 2061315); settings: ALDH inhibition qHTS; series mostly up to 56 µM
SMILES,Potency [1],Potency [2],"activity change, negative = inhibition [1]","activity change, negative = inhibition [2]"
COc1cccc(OC)c1C1=Nn2c(nnc2-c2ccccc2O)SC1,inactive,inactive,–,–
CC1(C)CC[C@]23CO[C@@]4(CCC5[C@@]6(C)CC[C@H](O[C@@H]7OC[C@H](O[C@@H]8O[C@H](CO)[C@@H](O)[C@H](O)[C@H]8O[C@@H]8OC[C@@H](O)[C@H](O)[C@H]8O)[C@H](O)[C@H]7O[C@@H]7O[C@H](CO)[C@@H](O)[C@H](O)[C@H]7O)[C@@](C)(CO)C6CC[C@@]5(C)[C@]4(C)C[C@H]2O)[C@@H]3C1 (some centres undefined),inactive,inactive,–,–
CC/C(C)=C/C(=O)OC1C(OC2(C)CCC3C(C4C(C)CCC42)C3(C)C)OC(C)C(O)C1O (centres undefined),inactive,inactive,–,–
COc1cc(O)c(C(CC(=O)N2CCC[C@@H](C)C2)c2ccc3c(c2)OCO3)c(OC)c1 (some centres undefined),inactive,inactive,–,–
C=C(C)c1cc2c(s1)c1cnn(Cc3ccccc3F)c(=O)c1n2C,inactive,inactive,–,–
CC(=O)Nc1sc2c(c1-c1cccs1)CCNC2,inactive,inactive,–,–
CC1(C)CC[C@]2(C(=O)O[C@@H]3O[C@H](CO[C@@H]4O[C@H](CO[C@@H]5O[C@H](CO)[C@H](O)[C@H](O)[C@H]5O)[C@@H](O)[C@H](O)[C@H]4O)[C@@H](O)[C@H](O[C@@H]4O[C@H](CO)[C@@H](O)[C@H](O)[C@H]4O)[C@H]3O)[C@H](O)C[C@]3(C)C(=CCC4[C@@]5(C)CC[C@H](O[C@@H]6OC[C@@H](O)[C@H](O)[C@H]6O)[C@@](C)(C(=O)O)C5CC[C@]43C)[C@@H]2C1 (some centres undefined),–,–,13.7% [at 11.2 µM],11.1% [at 11.2 µM]
CC(C)c1ccccc1-c1ncc(F)c(NC2(c3ccc(-c4cccnc4)cc3)CC2)n1,inactive,inactive,–,–
O=C(O)c1ccnc2c(O)cccc12,inactive,inactive,–,–
COc1cc(-c2ccc3ncnc(NCc4ccc(C)o4)c3c2)cc(OC)c1OC,inactive,inactive,–,–
C=C(C)C(=O)O[C@H]1[C@H]2C(=C)C(=O)O[C@@H]2C[C@@H](C)[C@@H]2O[C@@H]2C(=O)[C@](C)(O)[C@@H]1OC(C)=O,inactive,inactive,–,–
c1cncc(CNc2ncnc3ccc(-c4ccco4)cc23)c1,inactive,inactive,–,–
CCCCn1cnc2cc(C(=O)N3CCCCC3)ccc21,inactive,inactive,–,–
COc1ccnc(NC(=S)N2CCN(c3cc(C(F)(F)F)cc(C(F)(F)F)c3)CC2)c1,inactive,inactive,–,–
CC1(C)CC(=O)C2=C(C1)NC(=S)NC2c1cccc(O)c1 (centres undefined),inactive,inactive,–,–
COc1ccccc1C1c2c(ncn(-c3ccccc3)c2=N)Oc2ccc3ccccc3c21 (centres undefined),inactive,inactive,–,–

SMILES,Potency [1],Potency [2],"activity change, negative = inhibition [1]","activity change, negative = inhibition [2]"
CN(c1cccc2cccnc12)S(=O)(=O)c1ccccc1,inactive,inactive,–,–
CC(C)(C)c1ccc(CSc2nc3ncc(Br)cc3[nH]2)cc1,inactive,inactive,–,–
N#Cc1c(-c2ccccc2)no[n+]1[O-],inactive,inactive,–,–
S=C(NCCCN(Cc1ccc(Cl)c(Cl)c1)c1ccc(Br)cn1)NCCc1cnc[nH]1,inactive,inactive,–,–
Cc1ccc(NC(=O)c2ccc3c(c2)CCC(=O)N3)cc1C,inactive,inactive,–,–
O=S(=O)(NCc1ccccc1F)c1ccc(O)c2ncccc12,inactive,inactive,–,–
CN(Cc1ccco1)c1ncnc2ccc(-c3ccccc3Cl)cc12,inactive,inactive,–,–
O=C(Nc1ccccc1)Nc1nnc(-c2ccncc2)s1,inactive,inactive,–,–
O=C(CN1C(=O)N/C(=C\c2cccn2-c2cccc(C(=O)O)c2)C1=O)Nc1cccc(F)c1,inactive,inactive,–,–
Cc1ccc(S(=O)(=O)Nc2ccc(OC(F)(F)F)cc2C(=O)Nc2nc(-c3ccccc3)cs2)cc1,inactive,inactive,–,–
Cc1cccc(CNc2ccnc(-c3cc(C(F)(F)F)cc(C(F)(F)F)c3)n2)c1,inactive,inactive,–,–
COc1ccc2c(c1)CN(C(=O)CCN1CCC(Cc3ccccc3)CC1)CCS2,inactive,inactive,–,–
O=[S+]([O-])(Nc1ccc(C2CCNCC2)cc1)c1ccc(NCc2ccc(Br)cc2O)cc1,inactive,inactive,–,–
Cc1cc(C)nc(NC(=S)N2CCN(c3ccc(Cl)c(Cl)c3Cl)CC2)c1,inactive,inactive,–,–
CC(C)c1ccccc1-c1nc(NCc2ccc(-c3cccnc3)cc2)c2ccccc2n1,inactive,inactive,–,–
O=C1CCCC2=C1C(c1[nH]ncc1Cl)N=C(Nc1nc3cc(Cl)ccc3o1)N2 (centres undefined),inactive,inactive,–,–
